In PubChem BioAssay:
For part of these data: Measured potencies and affinities stand elsewhere. Activity calls are given as the source filed them.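 How the source made its calls, unless noted: active means calcium signal cut by more than 3 SD below the full-agonist control yet still positive, in both repeats and the earlier primary screen; inactive means the rest.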

Tests used:
[1] = tested on: TRPC4 beta (transient receptor potential cation channel C4), mouse; test: TRPC4 cation channel opening, retest – cell-based, Fluo4 calcium, HEK293 TRPC4beta/mu-opioid, duplicates, 10 µM, confirmation (AID 2426;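 active means fluorescence ratio normalized to control raised more than 50% in primary screen plus both repeat runs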); settings: Fluo4 calcium fluorescence, at 10 µM; hits give high values
[2] = tested on: transient receptor potential cation channel C4 beta (TRPC4), mouse; test: TRPC4 cation channel opening, second retest – cell-based, second round, Fluo4, HEK293 TRPC4beta/mu-opioid, 1 µM, confirmation (AID 2461;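 active means primary screen active and over 50% activation in each of two duplicate runs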); settings: Fluo4 calcium fluorescence, at 1 µM; hits give high values
[3] = tested on: TRPC4 (transient receptor potential cation channel C4 beta), mouse; test: potentiation of DAMGO EC20 TRPC4 response – cell-based, second round, Fluo-4, HEK293 TRPC4beta/mu-opioid, 1 µM, confirmation (AID 2554;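 active means primary screen hit whose fluorescence ratio, in both repeats, exceeds the weak agonist control mean by 3 SD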); settings: DAMGO EC20, Fluo-4 calcium flux, at 1 µM; hits give high values
[4] = tested on: TRPC4 beta (transient receptor potential cation channel C4), mouse; test: potentiation of DAMGO EC20 TRPC4 response – cell-based, Fluo-4, HEK293 TRPC4beta/mu-opioid, confirmation (AID 2555;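 active means primary screen hit whose calcium fluorescence ratio, in both repeats, exceeds the weak agonist control mean by 3 SD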); settings: DAMGO EC20, Fluo-4 calcium flux, at 10 µM; hits give high values
[5] = target: Short transient receptor potential channel 4 (Mus musculus) (UniProt Q9QUQ5); test: blockers of DAMGO-evoked TRPC4 calcium flux – cell-based, Fluo4, HEK293 TRPC4beta/mu-opioid, confirmation (AID 2636); settings: at 10 µM; hits give high values
[6] = target: Short transient receptor potential channel 4 (Mus musculus) (UniProt Q9QUQ5); test: blockers of DAMGO-evoked TRPC4 calcium flux – cell-based, second round, Fluo4, HEK293 TRPC4beta/mu-opioid, 1 µM, confirmation (AID 2637;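 active means calcium signal ratio cut to more than 3 SD under the fully stimulated control mean yet still positive, in both repeats and the primary screen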); settings: at 1 µM; hits give high values
[7] = target: Short transient receptor potential channel 4 (Mus musculus) (UniProt Q9QUQ5); test: calcium entry via TRPC4 opening agents – cell-based, HEK293 TRPC4/mu-opioid, Fluo-4 calcium, dose response (AID 434937;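 active means primary screen activator hit with a dose response curve and TRPC4 channel activation at any tested dose; inactive means no activation, no dose response, or not a primary hit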)
[8] = target: Short transient receptor potential channel 4 (Mus musculus) (UniProt Q9QUQ5); test: potentiation of DAMGO-evoked TRPC4 calcium signal – cell-based, HEK293 TRPC4/mu-opioid, Fluo-4 calcium, EC20 DAMGO, dose response (AID 434941;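 active means earlier screen potentiator hit that boosts the TRPC4 ion channel at some dose, with a dose response; inactive means no potentiation, no dose response, or not a prior hit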;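 further: calcium entry triggered by an EC20 dose of DAMGO at the co-expressed mu-opioid receptor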)
[9] = target: Short transient receptor potential channel 4 (Mus musculus) (UniProt Q9QUQ5); test: block of DAMGO-driven TRPC4 calcium entry – cell-based, HEK293 TRPC4/mu-opioid, Fluo-4 calcium, dose response (AID 434942;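 active means primary screen inhibitor hit that blocks the TRPC4 channel at some tested dose, yielding a dose curve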)
[10] = target: Short transient receptor potential channel 6 (Mus musculus) (UniProt Q61143); test: TRPC6 blockade by TRPC4 inhibitor hits – cell-based, HEK293, membrane potential dye, duplicate, selectivity assay for TRPC4 inhibitor project, confirmation (AID 434948;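 active means active in primary screen and both duplicates, each dropping signal beyond three positive-control SD with fluorescence still positive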); settings: HEK293 TRPC6, membrane potential dye fluorescence, at 10 µM, stimulated with maximal-effect acetylcholine; hits give high values
[11] = target: Short transient receptor potential channel 6 (Mus musculus) (UniProt Q61143); test: TRPC6 opening by TRPC4 activator hits – cell-based, HEK293, membrane potential dye, duplicate, selectivity assay for TRPC4 activator project, confirmation (AID 434950;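 active means membrane potential signal rise above negative control mean plus 3 SD in both duplicates, also active in the earlier TRPC4 screen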); settings: HEK293 TRPC6, membrane potential fluorescence, at 10 µM; activation: hits give high values; outcome: activation
[12] = target: Short transient receptor potential channel 6 (Mus musculus) (UniProt Q61143); test: positive modulators of mouse TRPC6 channel – HEK293 cells, membrane potential dye, duplicate, selectivity assay for TRPC4 potentiator project, confirmation (AID 434952;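 active means compound raising the membrane signal above positive-control mean plus 3 SD in both repeats, and a primary screen hit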); settings: HEK293 TRPC6, membrane potential dye fluorescence, at 10 µM, maximal acetylcholine added after compound; hits give high values
[13] = target: Short transient receptor potential channel 4 (Mus musculus) (UniProt Q9QUQ5); test: calcium flux activators in TRPC4/5HT1a cells, counter-screen for TRPC4 activator project, cell-based, second counter screen, HEK293 TRPC4/5HT1a, Fluo-4 (AID 434977;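 active means calcium signal rise above buffer-control mean plus 5 SD in both duplicates, and also a hit in the primary screen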); settings: Fluo-4 calcium flux, at 10 µM; hits give high values
[14] = serotonin-gated TRPC4 signal block – cell-based, second counter screen, HEK293 TRPC4/5HT1a, Fluo-4, counter-screen for TRPC4 inhibitor project, confirmation (AID 434978;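 active means primary screen active whose calcium signal fell more than 3 SD beyond the full-serotonin control mean in both duplicate plates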;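 on outcome: serotonin given first at submaximal then at maximal dose after compound preincubation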); settings: Fluo-4 calcium flux, at 10 µM, serotonin added to trigger calcium flux; hits give high values
[15] = tested on: TRPC4 (mouse), co-expressed with 5HT1a in HEK293; test: enhancement of serotonin-evoked TRPC4 response – cell-based, second counter screen, HEK293 TRPC4/5HT1a, Fluo-4, counter-screen for TRPC4 potentiator project, confirmation (AID 434979;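 active means signal rise over 3 SD above mean of control wells given weak agonist, in both repeats and first screen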); settings: Fluo-4 calcium flux, at 10 µM, serotonin added at its EC20 dose; hits give high values
[16] = nonspecific calcium rise without TRPC4 – cell-based, HEK293 mu-opioid receptor line, counter-screen for TRPC4 activator project, confirmation (AID 449723;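 active means hit in primary screen, with calcium signal over 5 SD above buffer well mean in both duplicates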;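 further: counter screen cells carry the mu-opioid receptor alone and lack TRPC4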); settings: HEK293 mu-opioid cells, Fluo-4 calcium fluorescence, at 10 µM; hits give high values
[17] = nonspecific potentiation of DAMGO calcium response – cell-based, HEK293 mu-opioid receptor line, counter-screen for TRPC4 allosteric potentiator project, confirmation (AID 449724;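 active means calcium signal rise more than 3 SD above the low-dose agonist control mean, in both duplicate plates and the primary screen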); settings: HEK293 mu-opioid receptor cells, Fluo-4 calcium flux, at 10 µM, compound added before EC20 DAMGO stimulus; hits give high values

Short transient receptor potential channel 6 (Mus musculus), sequence (Q61143 whole entry, looked up): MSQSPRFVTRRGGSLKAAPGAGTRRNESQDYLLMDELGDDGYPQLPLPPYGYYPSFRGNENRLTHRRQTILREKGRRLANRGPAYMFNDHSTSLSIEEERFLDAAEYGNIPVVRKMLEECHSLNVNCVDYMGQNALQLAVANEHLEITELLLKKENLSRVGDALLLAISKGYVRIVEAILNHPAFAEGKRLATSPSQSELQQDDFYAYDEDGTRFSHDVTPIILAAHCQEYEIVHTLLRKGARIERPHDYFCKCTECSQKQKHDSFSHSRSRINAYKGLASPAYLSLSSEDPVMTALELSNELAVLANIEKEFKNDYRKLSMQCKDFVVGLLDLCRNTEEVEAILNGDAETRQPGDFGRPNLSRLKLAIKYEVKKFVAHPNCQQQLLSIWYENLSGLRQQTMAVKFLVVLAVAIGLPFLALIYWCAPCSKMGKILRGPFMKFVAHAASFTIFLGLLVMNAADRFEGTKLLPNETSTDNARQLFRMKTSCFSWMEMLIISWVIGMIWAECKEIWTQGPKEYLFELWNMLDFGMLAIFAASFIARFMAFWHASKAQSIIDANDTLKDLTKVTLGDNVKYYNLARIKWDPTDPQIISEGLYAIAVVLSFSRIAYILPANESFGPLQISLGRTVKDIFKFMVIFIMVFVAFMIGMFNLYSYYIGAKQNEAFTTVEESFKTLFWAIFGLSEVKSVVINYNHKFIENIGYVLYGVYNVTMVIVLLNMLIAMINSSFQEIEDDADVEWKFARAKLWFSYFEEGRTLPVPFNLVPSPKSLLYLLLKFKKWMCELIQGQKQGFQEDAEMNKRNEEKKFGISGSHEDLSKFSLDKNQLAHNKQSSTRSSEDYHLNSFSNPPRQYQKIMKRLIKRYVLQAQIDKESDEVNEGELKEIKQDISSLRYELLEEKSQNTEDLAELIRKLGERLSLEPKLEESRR
Short transient receptor potential channel 4 (Mus musculus), sequence (Q9QUQ5 whole entry, looked up): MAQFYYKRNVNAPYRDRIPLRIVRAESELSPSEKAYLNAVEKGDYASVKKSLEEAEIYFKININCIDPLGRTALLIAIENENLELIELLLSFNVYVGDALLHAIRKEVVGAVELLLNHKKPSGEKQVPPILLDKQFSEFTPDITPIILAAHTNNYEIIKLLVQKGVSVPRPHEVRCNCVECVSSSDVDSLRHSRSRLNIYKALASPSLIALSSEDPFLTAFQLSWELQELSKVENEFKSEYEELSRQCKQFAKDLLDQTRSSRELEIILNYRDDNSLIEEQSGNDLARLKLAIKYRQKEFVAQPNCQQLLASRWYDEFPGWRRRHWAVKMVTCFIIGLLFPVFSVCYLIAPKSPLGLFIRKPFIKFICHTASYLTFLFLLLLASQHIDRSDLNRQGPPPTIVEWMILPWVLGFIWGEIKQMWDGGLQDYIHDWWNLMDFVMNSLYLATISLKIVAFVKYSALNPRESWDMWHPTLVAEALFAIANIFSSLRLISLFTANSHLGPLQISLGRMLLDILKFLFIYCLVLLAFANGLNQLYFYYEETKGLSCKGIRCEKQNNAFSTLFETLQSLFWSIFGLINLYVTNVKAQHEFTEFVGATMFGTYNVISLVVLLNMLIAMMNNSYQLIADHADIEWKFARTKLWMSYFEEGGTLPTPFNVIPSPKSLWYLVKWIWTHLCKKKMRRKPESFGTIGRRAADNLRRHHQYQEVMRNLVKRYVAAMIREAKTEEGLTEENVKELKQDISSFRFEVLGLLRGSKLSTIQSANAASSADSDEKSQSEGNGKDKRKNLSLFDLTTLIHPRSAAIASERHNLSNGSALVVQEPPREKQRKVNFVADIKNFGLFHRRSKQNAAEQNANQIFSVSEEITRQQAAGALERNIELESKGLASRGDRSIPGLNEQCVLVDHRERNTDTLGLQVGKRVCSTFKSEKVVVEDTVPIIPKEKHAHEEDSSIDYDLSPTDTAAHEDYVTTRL

CN(Cc1ccccc1)C(=O)c1oc(=O)c2ccccc2c1-c1ccccc1
inactive: outcome [1] | outcome [2] | outcome [3] | outcome [4] | outcome [5] | outcome [6] | outcome [7] | outcome [8] | outcome [9] | outcome [10] | outcome [11] | outcome [12] | outcome [13] | outcome [14] | outcome [16] | outcome [17]
active: potentiation [15] 9.58%

CC1=NN(C(=O)COc2ccc(C)c(C)c2)C(O)(c2ccc(Cl)cc2)C1 (stereo not given)
inactive: outcome [1] | outcome [2] | outcome [3] | outcome [4] | outcome [5] | outcome [6] | outcome [7] | outcome [8] | outcome [9] | outcome [10] | outcome [11] | outcome [12] | outcome [13] | outcome [14] | outcome [15] | outcome [16] | outcome [17]

Cc1cc(Oc2ccc(C(C)(C)C)cc2)nc(N2CCOCC2)n1
active: potentiation [4] 7% | potentiation [15] 21.6%
inactive: outcome [1] | outcome [2] | outcome [3] | outcome [5] | outcome [6] | outcome [7] | outcome [8] | outcome [9] | outcome [10] | outcome [11] | outcome [12] | outcome [13] | outcome [14] | outcome [16] | outcome [17]

Cc1sc(NC(=O)C2CCCCC2C(=O)O)c(C(N)=O)c1-c1ccc(C(C)(C)C)cc1 (stereo not given)
active: inhibition [5] 95% | inhibition [14] 18.7%
inactive: outcome [1] | outcome [2] | outcome [3] | outcome [4] | outcome [6] | outcome [7] | outcome [8] | outcome [9] | outcome [10] | outcome [11] | outcome [12] | outcome [13] | outcome [15] | outcome [16] | outcome [17]

Cc1ccc2[nH]c(C)c(CCN(Cc3cccnc3)C(=S)NC(C)(C)C)c2c1
inactive: outcome [1] | outcome [2] | outcome [3] | outcome [4] | outcome [5] | outcome [6] | outcome [7] | outcome [8] | outcome [9] | outcome [10] | outcome [11] | outcome [12] | outcome [13] | outcome [14] | outcome [15] | outcome [16] | outcome [17]

CC(C)Cn1c(O)c(N=NC(=O)c2cccc(S(=O)(=O)N3CCCCC3)c2)c2ccccc21
active: potentiation [4] 15%
inactive: outcome [1] | outcome [2] | outcome [3] | outcome [5] | outcome [6] | outcome [7] | outcome [8] | outcome [9] | outcome [10] | outcome [11] | outcome [12] | outcome [13] | outcome [14] | outcome [15] | outcome [16] | outcome [17]

COc1ccc(C(=O)CN2CCN(CCN3C(=O)c4cccc5cccc(c45)C3=O)CC2)cc1
active: potentiation [3] 21% | potentiation [4] 29% | potentiation [15] 18.9%
inactive: outcome [1] | outcome [2] | outcome [5] | outcome [6] | outcome [7] | outcome [8] | outcome [9] | outcome [10] | outcome [11] | outcome [12] | outcome [13] | outcome [14] | outcome [16] | outcome [17]

CCCc1ccc(OCc2ccc(C(=O)N3CCCC3)o2)cc1
active: potentiation [4] 23% | potentiation [15] 31.2%
inactive: outcome [1] | outcome [2] | outcome [3] | outcome [5] | outcome [6] | outcome [7] | outcome [8] | outcome [9] | outcome [10] | outcome [11] | outcome [12] | outcome [13] | outcome [14] | outcome [16] | outcome [17]

O=C(N/N=C/c1cc2c(cc1Br)OCO2)c1cc2ccccc2o1
inactive: outcome [1] | outcome [2] | outcome [3] | outcome [4] | outcome [6] | outcome [7] | outcome [8] | outcome [9] | outcome [10] | outcome [11] | outcome [12] | outcome [13] | outcome [14] | outcome [15] | outcome [16] | outcome [17]
active: inhibition [5] 93%

Cc1cc(NC(=O)CCN2CCN(Cc3ccccc3)CC2)ccc1Br
active: potentiation [3] 18%
inactive: outcome [1] | outcome [2] | outcome [4] | outcome [5] | outcome [6] | outcome [7] | outcome [8] | outcome [9] | outcome [10] | outcome [11] | outcome [12] | outcome [13] | outcome [14] | outcome [15] | outcome [16] | outcome [17]

COc1ccc(CCNC(=O)Cn2cnc3c(cnn3C(C)(C)C)c2=O)cc1OC
inactive: outcome [1] | outcome [2] | outcome [3] | outcome [4] | outcome [5] | outcome [6] | outcome [7] | outcome [8] | outcome [9] | outcome [10] | outcome [11] | outcome [12] | outcome [13] | outcome [14] | outcome [16] | outcome [17]
active: potentiation [15] 7.92%

Cc1cc(SCC(=O)c2cccc([N+](=O)[O-])c2)nc(=O)[nH]1
inactive: outcome [1] | outcome [2] | outcome [3] | outcome [5] | outcome [6] | outcome [7] | outcome [8] | outcome [9] | outcome [10] | outcome [11] | outcome [12] | outcome [13] | outcome [14] | outcome [16] | outcome [17]
active: potentiation [4] 23% | potentiation [15] 57.9%

Cc1ccc(CN(C(=O)c2cc(=O)c3cc(Cl)c(C)cc3o2)C2CCS(=O)(=O)C2)cc1 (stereo not given)
active: potentiation [15] 64%
inactive: outcome [1] | outcome [2] | outcome [3] | outcome [4] | outcome [5] | outcome [6] | outcome [7] | outcome [8] | outcome [9] | outcome [10] | outcome [11] | outcome [12] | outcome [13] | outcome [14] | outcome [16] | outcome [17]

CN(CCNS(=O)(=O)c1ccc2c(c1)oc(=O)n2C)Cc1ccccc1
inactive: outcome [1] | outcome [2] | outcome [3] | outcome [5] | outcome [6] | outcome [7] | outcome [8] | outcome [9] | outcome [10] | outcome [11] | outcome [12] | outcome [13] | outcome [14] | outcome [16] | outcome [17]
active: potentiation [4] 8% | potentiation [15] 13.7%

CCCSc1nc(C)cc(C)c1S(=O)(=O)c1ccccc1C
inactive: outcome [1] | outcome [2] | outcome [3] | outcome [4] | outcome [5] | outcome [6] | outcome [7] | outcome [8] | outcome [9] | outcome [10] | outcome [11] | outcome [12] | outcome [13] | outcome [14] | outcome [15] | outcome [16] | outcome [17]
